APP transl inh: APP translation inhibition | hit rate 0.82% among 190,000 | SH-SY5Y APP 5'UTR-luciferase reporter, luminescence | inhibition, % at 2 µM;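 active = inhibition above a set limit, derived from the sample mean plus 3 SD, cut at about 45% in these data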
BaF3 parental: parental Ba/F3 viability inhibition as JAK2V617F counter-screen; CellTiter-Glo ATP luminescence; inhibition, % at 5.6 µM; hit rate 1.1% among 220,000; AID 1486;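 active = inhibition above a per-campaign cutoff, the mean inhibition of all tested compounds plus 3 SD, cut at about 27% in these data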;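 note: 0% = DMSO wells and 100% = JAK Inhibitor I control wells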
IEC-6 cytotox: kills IEC-6 intestinal cells in KLF5 counter-screen; IEC-6 cytotoxicity, luminescence viability; inhibition, % at 5 µM; hit rate 0.78% among 290,000; in the data active = inhibition above about 22%;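 note: 0% = plate median of test compound wells and 100% = cytotoxic reference compound wells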
Ba/F3 V617F tox: reduce viability of Ba/F3 cells dependent on JAK2V617F | Ba/F3 EpoR-JAK2V617F viability, ATP luminescence | inhibition, % at 5.6 µM | hit rate 1.1% among 220,000 | AID 1446;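 active = inhibition above the campaign mean plus 3 SD over all tested compounds, cut at about 24% in these data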;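 note: cytokine-independent growth of Ba/F3 cells driven by EpoR plus mutant JAK2; 0% = DMSO-treated cells and 100% = JAK inhibitor I control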
KLF5 inhibitor: suppresses KLF5 promoter-driven expression; DLD-1 KLF5 promoter-luciferase reporter, luminescence; inhibition, % at 5 µM; hit rate 0.23% among 290,000;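 active = inhibition above a per-plate limit of that plate's mean compound inhibition plus 3 SD, cut at about 60% in these data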;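 note: 0% = DMSO wells and 100% = LY294002 at 200 µM; higher means less KLF5 promoter-driven luciferase light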
aSyn UTR inh: MLPCN primary screen, SNCA 5' untranslated region; alpha-synuclein 5'UTR reporter, inhibitor activity; hit rate 0.82% among 300,000; inhibition, % (tested at 7.5 µM); AID 1813; in the data active = inhibition above about 60%;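 note: H4 neuroglioblastoma cells stably carrying SNCA 5'UTR luciferase fusion; 0% = DMSO wells and 100% = positive control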
Numbers without * were called inactive; ? = inconclusive; . = no result shown. This is a sample that favours compounds with a hit; in the whole collection about 2.2% have one here.

SMILES | APP transl inh | BaF3 parental | IEC-6 cytotox | Ba/F3 V617F tox | KLF5 inhibitor | aSyn UTR inh
CCOC(=O)C1=C(COC(=O)c2cc(Br)c(Br)s2)NC(=O)NC1C (configuration not stated) | . | . | . | . | . | -3
CC(=O)N1CCN(c2ccc(NC(=O)c3ccc(Br)o3)cc2Cl)CC1 | -12 | 2 | -4 | -2 | -62 | -51
CC1(C)Cc2c(c(N3CCOCC3)nc3sc4c(NCc5ccccc5)nnnc4c23)CS1 | -16 | 4 | -4 | -3 | -22 | 68*
CCOC(=O)c1c(C)[nH]c(C(=O)N/N=C/c2ccc(Br)cc2)c1C | 95* | 78* | 85* | 73* | 72* | 39
O=C(c1ccc([N+](=O)[O-])cc1)N1CCN(c2ncc(Br)cn2)CC1 | . | . | 1 | . | -4 | 15
Cc1c(Cl)cccc1N1C(=O)c2ccccc2C1=O | 68* | 3 | 1 | 1 | 23 | -4
O=C(O)c1ccc(CSc2nnnn2-c2ccc(F)cc2)cc1 | . | . | -2 | . | -23 | 11
Cc1ccc(C(=O)N/N=C/c2ccc([N+](=O)[O-])s2)cc1 | 70* | 1 | -1 | -1 | -34 | 108*
Cc1coc2c1c(C)cc1oc(=O)c(CC(=O)N[C@@H](C)C(=O)O)c(C)c12 | . | . | 6 | . | -28 | 8
COc1cccc(/C=C2\Oc3ccc(O)cc3C2=O)c1O | . | . | 6 | . | -42 | 83*
CC1=CN2C(=N)/C(=C/c3ccc([N+](=O)[O-])o3)C(=O)N=C2S1 | 48* | 7 | -21 | 2 | -16 | -56
CN(CCOc1ccc(Cl)cc1)C(=O)C1CCN(C(=O)c2ccc(Cl)cc2)CC1 | . | . | 10 | . | -12 | 13
COc1cc(C(=O)NC(=S)Nc2ccc3c(c2)C(=O)N(C)C3=O)cc(OC)c1OC | 7 | -2 | -1 | -3 | -5 | 10
COc1cc2nc(Nc3ccc(C)c(Cl)c3)nc(N)c2cc1OC | . | . | 3 | . | -55 | 99*
O=C(CCC1CCCN(C(=O)c2cccc(F)c2)C1)N1CCN(c2ccccn2)CC1 (configuration not stated) | . | . | 3 | . | -35 | 0
Cc1cc(C)c(C)c(S(=O)(=O)N2CCN(C(=O)C3CSC4(C)CCC(=O)N34)CC2)c1C (configuration not stated) | . | . | . | . | . | 3
O=C(Cc1csc(Nc2nc(=S)[nH]c3ccccc23)n1)NCCCN1CCN(c2ccccc2F)CC1 | 14 | 9 | 0 | 0 | 10 | 92*
Brc1ccc(C2C3=C(Nc4ncnn42)c2ccccc2OC3c2ccncc2)cc1 (configuration not stated) | 8 | 9 | -1 | 3 | -19 | 71*
Cc1ccc(C(=O)c2cc([N+](=O)[O-])ccc2N2CC(C)OC(C)C2)cc1 (configuration not stated) | 24 | 6 | -2 | -1 | -6 | -39
O=C(Nc1ccccc1F)c1ccc(CNS(=O)(=O)c2cccc(C(F)(F)F)c2)cc1 | 2 | 1 | -1 | -1 | 3 | -15
COc1cc(C(C[N+](=O)[O-])c2c(N)n(C)c(=O)n(C)c2=O)ccc1O (configuration not stated) | -2 | 3 | -1 | -1 | -15 | -15
Cc1cc(-c2nnc3n2N=C(c2ccccc2Br)CS3)n[nH]1 | . | 19 | -5 | 11 | -22 | 6
CCC[N+]1(CC#CCC(c2ccccc2)c2ccccc2)CCCCC1 | . | . | 15 | . | 23 | 3
Cc1ccc(C(=O)Nc2cccc3cccnc23)cc1C | . | . | 3 | . | -138 | -87
O=C(c1ccsc1)N1CCCC(Nc2cccc(F)c2)C1 (configuration not stated) | . | . | 4 | . | -65 | -23
SMILES | APP transl inh | BaF3 parental | IEC-6 cytotox | Ba/F3 V617F tox | KLF5 inhibitor | aSyn UTR inh
Cc1ccccc1C(=O)Nc1cccc(NC(=O)Cn2cnc3c(=O)n(C)c(=O)n(C)c32)c1 | 13 | 42* | -4 | 68* | 8 | 52
Cc1ccccc1N=Nc1ccc(O)c2ncccc12 | 77* | 1 | -2 | 3 | -6 | ?
CCC1C/C(=C/c2ccco2)C(=O)/C(=C/c2ccco2)C1 (configuration not stated) | -21 | 2 | -7 | 30* | -8 | .
Cn1c(N2CCOCC2)c(/C=N/OC(=O)c2ccc(F)cc2)c2ccccc21 | 40 | 1 | -1 | 3 | -32 | 73*
O=C1C(Cl)=C(NC(=O)c2ccccc2)C(=O)C(Cl)=C1NC(=O)c1ccccc1 | . | . | 100* | . | -2 | -37
COc1ccc(N2CCN(C(=O)CCC(=O)N3CC(C)Oc4ccc(C)cc43)CC2)cc1 (configuration not stated) | . | . | -7 | . | 19 | -11
CC(=O)Nc1cc(NC(C)=O)cc(C(=O)OCC(=O)Nc2ccc(S(=O)(=O)NC3=NCCCCC3)cc2)c1 | . | . | 3 | . | 0 | 9
CC(C)c1ccc2c(c1)C(N1CCNCC1)Cc1ccc(F)cc1S2 (configuration not stated) | . | . | . | . | . | 75*
NSc1nc(N)c2nc(-c3ccccc3)c(-c3ccccc3)nc2n1 | 3 | 11 | 1 | 2 | -24 | 24
CCN(CC)c1ccc(NC(=O)CCCCCN2C(=O)c3ccccc3C2=O)cc1 | 5 | 7 | 0 | 3 | 1 | -4
Cc1onc(-c2ccccc2Cl)c1C(=O)N1CCN(c2cccc(Cl)c2)CC1 | -8 | . | . | . | . | 67*
O=C(CN1Cc2ccccc2C1=O)Nc1ccc2c(c1)OCCO2 | . | . | 0 | . | -76 | -39
Cc1ccc(C(=O)O/N=C(\N)c2ccccc2)c(Cl)c1 | . | 0 | -7 | -3 | -92 | 85*
CC1CN(S(=O)(=O)c2ccc(C(=O)NCCCn3ccnc3)cc2)CC(C)O1 (configuration not stated) | 18 | 0 | -4 | -2 | -23 | 105*
CC(C)(C)NC(=O)CSCc1ccc(Br)cc1 | -6 | 5 | -5 | 0 | -19 | 33
COc1cc(SC)ccc1C(=O)NCC1CCCCC1 | . | . | 0 | . | -62 | -67
CCOC(=O)c1ccccc1NC(=O)CSc1ccc(-c2ccccn2)nn1 | . | . | 4 | . | 0 | 69*
CC1CCCC(C)N1C(=O)COC(=O)CNC(=O)c1ccc(Cl)cc1Cl (configuration not stated) | . | . | . | . | . | -2
O=C(NCc1ccccn1)C(=O)NCc1ccccn1 | 9 | 54* | -1 | -3 | -24 | -16
CCN(CC)c1ccc(/C=C2\SC(=O)N(C(C)C)C2=O)o1 | . | 44* | 4 | 51* | -13 | -103
CCc1n(CC(O)COCc2ccccc2)c2ccccc2[n+]1C (configuration not stated) | -7 | 49* | -3 | 38* | 19 | -27
COc1ccc(S(=O)(=O)Nc2cc(SCC(=O)O)c(O)c3ccccc23)cc1 | . | . | 20 | . | -81 | 7
CCCOC(=O)c1cc(=O)[nH]c2ccccc12 | -11 | 97* | 3 | 2 | 2 | 22
COc1ccccc1-c1ccc(SCc2ccc([N+](=O)[O-])cc2)nn1 | -1 | 2 | 0 | -1 | -14 | 11
